Measured values reported in paper PMC6792352, “Limited Chemical Structural Diversity Found to Modulate Thyroid Hormone Receptor in the Tox21 Chemical Library” (Environmental Health Perspectives, 2019).
Where a name gives a salt, the structure may show the parent alone. Read-outs that look alike come from different tables or passages of the source.

System: thyroid hormone receptor (endogenous TRα and TRβ)
Design: species or system GH3-TRE-Luc (rat pituitary); GH3-TRE-Luc luciferase reporter, antagonist mode against 1 nM T3, loss of signal, qHTS
[1] = read-out: Average AC50 (uM) GH3-TRE-Antag, antagonist mode, 1 nM T3, no GH3 cytotoxicity hit
[2] = read-out: Average AC50 (uM) GH3-TRE-Antag, antagonist mode, 1 nM T3, no GH3 cytotoxicity hit, Average AC50 (uM) GH3-TRE-Antag, 24 h

| SMILES | AC50 [1] [µM] | AC50 [2] [µM] |
| --- | --- | --- |
| CNC(=O)Nc1ccc(Cl)c(Cl)c1 [N-(3,4-Dichlorophenyl)-N'-methylurea] | 48.2 |  |
| Fc1ccc([C@@]2(Cn3cncn3)O[C@@H]2c2ccccc2Cl)cc1 (racemic) [Epoxiconazole] | 41.2 |  |
| CCCCCCCCCC(C)C=O (stereo not drawn) [2-Methylundecanal] | 40.2 |  |
| COC(=O)NC(=S)Nc1ccccc1NC(=S)NC(=O)OC [Thiophanate-methyl] | 78.1 |  |
| CC(C)CC(=O)C1C(=O)c2ccccc2C1=O [2-Isovaleryl-1,3-indanedione] | 77.1 |  |
| CC1=CC(C)(C)Nc2ccccc21 [1,2-Dihydro-2,2,4-trimethylquinoline, polymer] | 28 |  |
| C#C[C@]1(O)CC[C@H]2[C@@H]3CCC4=CC(=O)CC[C@]4(C)[C@H]3CC[C@@]21C [Ethisterone] | 7.79 |  |
| c1ccc(P(c2ccccc2)c2ccccc2)cc1 [Triphenylphosphine] | > 90 |  |
| CC1(C)[C@H](C=C(Cl)Cl)[C@H]1C(=O)O[C@H](C#N)c1cccc(Oc2ccccc2)c1 [Cypermethrin] | > 50 |  |
| Nc1ccc(Oc2ccc(Cl)cc2)cc1 [4-Chloro-4'-aminodiphenyl ether] | 40.7 |  |
| CCCCC(CC)C(=O)OCCOCCOCCOCCOC(=O)C(CC)CCCC (stereo not drawn) [Tetraethylene glycol di(2-ethylhexanoate)] | 82.3 |  |
| CC(C)OC(=S)S [Proxan-sodium] | > 90 |  |
| Cn1c(=O)c2[nH]c(Br)nc2n(C)c1=O [8-Bromotheophylline] | 24.8 |  |
| O=c1cc(-c2ccccc2)oc2ccc3ccccc3c12 [5,6-Benzoflavone] | 7.88 |  |
| O=C(NOC[C@H](O)CO)c1ccc(F)c(F)c1Nc1ccc(I)cc1F [PD 0325901] | 4.11 |  |
| O=C1CCN(c2ccccc2)N1 [3-Pyrazolidinone,1-phenyl-] | > 90 |  |
| O=C(O)Cn1c(C(=O)Nc2nc(-c3ccccc3Cl)cs2)cc2ccccc21 [Lintitript] | > 50 |  |
| CCCCCOC(=O)COc1cc(N2C(=O)C3=C(CCCC3)C2=O)c(F)cc1Cl [Flumiclorac-pentyl] | 52.5 |  |

| SMILES | AC50 [1] [µM] | AC50 [2] [µM] |
| --- | --- | --- |
| O=C1c2ccccc2C(=O)N1CCc1noc(-c2ccc(CN3CCCCCC3)s2)n1 [PharmaGSID_48172] | 75.2 |  |
| O=C(c1ccc(O)cc1)c1ccc(Cl)cc1 [4-Hydroxy-4'-chlorobenzophenone] | 86.9 |  |
| CCCCC(CC)COC(=O)c1ccc(N(C)C)cc1 (stereo not drawn) [2-Ethylhexyl 4-(dimethylamino)benzoate] | 47.2 |  |
| OCCN1CCNCC1 [1-Piperazineethanol] | 74.1 |  |
| c1ccc(C2(c3ccccc3)CC2C2=NCCN2)cc1 (stereo not drawn) [Cifenline succinate] | 35.8 |  |
| COC(=O)[C@H](c1ccccc1Cl)N1CCc2sccc2C1 [Clopidogrel hydrogen sulfate] | 45.8 |  |
| C/C=C1/C(=O)C[C@H]2[C@@H]3CCC4=CC(=O)CC[C@]4(C)[C@H]3CC[C@]12C [Guggulsterone E] | 18 |  |
| CC(CN1CC(=O)NC(=O)C1)N1CC(=O)NC(=O)C1 (stereo not drawn) [ICRF-159] | 33.9 |  |
| Nc1cc(S(=O)(=O)O)cc2cc(S(=O)(=O)O)cc(O)c12 [Monosodium 8-amino-1-naphthol-3,6-disulfonate monohydrate] | 52.6 |  |
| CC(C)C(O)(c1ccc(OC(F)(F)F)cc1)c1cncnc1 (stereo not drawn) [Flurprimidol] | 70.7 |  |
| CCCCCCn1cc[n+](C)c1 [1-Hexyl-3-methylimidazolium chloride] |  | 65.3 |
| Nc1ccc2cc3ccc(N)cc3nc2c1 [Proflavin hydrochloride] |  | 3.25 |
| CC(C)n1c(/C=C/[C@H](O)C[C@H](O)CC(=O)O)c(-c2ccc(F)cc2)c2ccccc21 [Fluvastatin sodium] |  | 39.3 |
| CC(C)n1c(/C=C/[C@H](O)C[C@H](O)CC(=O)O)c(-c2ccc(F)cc2)c2ccccc21 (racemic) [Fluvastatin] |  | 45.3 |
| OCCOCCN1CCN(C2=Nc3ccccc3Sc3ccccc32)CC1 [Quetiapine] |  | 34 |
| N=C(N)NC(=O)c1nc(Cl)c(N)nc1N [Amiloride] |  | 16.4 |
| Nc1c2c(nc3ccccc13)CCCC2 [1,2,3,4-Tetrahydro-9-acridinamine hydrochloride] |  | 92.1 |
| N=C(N)NC(=O)c1nc(Cl)c(N)nc1N [Amiloride hydrochloride] |  | 56.7 |
